HT1080 IDH1KD tx: HT-1080 IDH1 knockdown cell toxicity (counter line). HT-1080 IDH1 knockdown viability, ATP luminescence, 48 h. Potency, µM (titrated, usually from 46.1 µM), actives largely listed as cytotoxic. 2% of 360,000 active. AID 686971
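% activity derives from luminescence (CellTiter-Glo), normalised to DMSO and no-cell wells. HT-1080-IDH1KD cells, 750/well, had 48 h compound exposure at 37 °C.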
TDP1 cell CPT: DT40-hTDP1 cell growth loss with CPT; AID 686979; Potency, µM (top dose mostly 46.2 µM), usual class: inhibitors; 12% of 420,000 active; chicken DT40 Tdp1-/-;hTDP1 cells + 20 nM CPT, ATP luminescence, 48 h; note: nearly all actives have a fitted effect of over 55% in size
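Chicken DT40 Tdp1-/- cells complemented with human TDP1, 400 cells/well, exposed to compounds plus 20 nM camptothecin for at least 48 h at 37 C; viability read as ATP content by CellTiter-Glo luminescence.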
HT1080NT lethal: kills 2HG-producing HT-1080-NT fibrosarcoma cells. Potency, µM (series often up to 46.1 µM), most hits filed as cytotoxic. HT-1080-NT fibrosarcoma viability, CellTiter-Glo ATP luminescence, 48 h. AID 686970. 1.6% of 360,000 active;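 note: NT is the 2HG producing partner of a matched IDH1 knockdown line; nearly all actives have a fitted effect of over 55% in size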
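Read-out is CellTiter-Glo luminescence after 10 minutes at room temperature, following 48 hours' compound treatment of HT-1080-NT cells (750 cells/well, RPMI, 5% FBS, 37 degrees C).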
DT40 TDP1 no CPT: qHTS for Inhibitors of human tyrosyl-DNA phosphodiesterase 1 (TDP1): qHTS in cells in absence of CPT; DT40 Tdp1-/- hTDP1 cells, no CPT, ATP luminescence, 48 h; Potency, µM (highest dose often 46.2 µM), usual class: inhibitors; 15% of 420,000 active; AID 686978, 2013; note: nearly all actives have a fitted effect of over 55% in size
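No-CPT arm: Tdp1-/-;hTDP1 DT40 cells (400/well) plus compounds, incubated ≥48 hr at 37 °C. Readout CellTiter-Glo luminescence.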
IL-1B inflam inh: inflammasome signaling inhibition, IL-1 beta readout; THP-1 LPS/ATP IL-1B secretion, AlphaLISA, 16 h; active compounds read low; AID 743279; 4.7% of 360,000 active; activity change, % at 57.5 µM; in the data active = activity change below about -50%; inconclusive = mostly about -30% to -49%
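Secreted IL-1B measured by AlphaLISA bead assay after 16 h compound exposure of THP-1 cells; compounds (final up to 57.5 uM) added 1 h before LPS (250 ng/mL) and ATP (1.25 mM) stimulation; lower signal means less secretion.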
ELG1 repair inh: inhibitors of ELG1-dependent DNA repair in HEK293T cells; HEK293T ELG1-luciferase reporter, luminescence, 16 h; DNA damage induced by 5-fluorouridine; Potency, µM (series often up to 46.1 µM), actives largely listed as inhibitors; 2.3% of 330,000 active; note: nearly all actives have a fitted effect of over 55% in size
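5-Fluorouridine DNA damage + compound/DMSO, 2,000 cells/well, 16 h, 37 °C/5% CO2. ONE-Glo, 30 min RT, luminescence. Readout = decrease in reporter signal.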
Hits are given with their value; – = inactive; ? = inconclusive; · = not tested or not shown; [ ] = another dose, or the depositor's remark. Shown are actives, neighbours in structure and some others; about 19% of the full set was active somewhere. Unless noted, calls come from the whole dose curve; as a rule, active = well fitted curve in the direction sought with a large enough effect; inconclusive = small, poorly fitted or top-dose-only effect, or another doubt; inactive = no such curve, though single readings can be large; an effect the other way counts as inactive or inconclusive.

SMILES | HT1080 IDH1KD tx | TDP1 cell CPT | HT1080NT lethal | DT40 TDP1 no CPT | IL-1B inflam inh | ELG1 repair inh
COc1ccc(/C=C/C(=O)Nc2cccnc2Cl)cc1 | – | – | – | – | – | ?
CCCC(NCC(=O)Nc1cc(S(=O)(=O)N2CCOCC2)ccc1OC)c1ccccc1 (centres undefined) | – | 16.4µM | – | 14.6µM | ? | –
COc1ccc(C)cc1NS(=O)(=O)c1ccc2c3c(cccc13)C(=O)N2 | · | 4.1µM | · | ? | · | ·
Cc1cccc(CNc2ncncc2-c2ccccc2C(F)(F)F)c1 | · | – | · | – | · | ·
Nc1nc(SCC(=O)Nc2cc(Cl)c(Cl)cc2Cl)n[nH]1 | – | – | – | ? | -52 | –
COc1cccc(N2CCN(CC(=O)Nc3ccccc3C(=O)NCc3ccccc3)CC2)c1 | – | ? | –[9.24 µM] | 16.4µM | – | ?
O=CNc1cc(-c2cccc(O)c2)cn2c(-c3ccc(F)cc3)cnc12 | ? | 18µM | ? | 21µM | – | ·
COc1ccc(-n2c(SCC(=O)N/N=C/c3ccccc3OCC(=O)O)nc3ccccc3c2=O)cc1 | – | – | – | – | – | –
Cc1cnc(C)c(-c2ccc(O)c(CN3CCN(C=O)CC3)c2)n1 | · | – | · | – | · | ·
COc1ccc(CCN2C(=O)c3[nH]nc(-c4ccccc4O)c3C2c2cccc(Cl)c2)cc1 (centres undefined) | 12µM | 23µM | 23µM | 21µM | – | ?
COc1cccc(-c2cnc3c(NC=O)cc(-c4cc(OC)c(OC)c(OC)c4)cn23)c1 | 16µM | ? | ? | ? | – | ·
Cc1ccc(N2C(N)=C(C#N)C(c3ccsc3)C3=C2CC(C)(C)CC3=O)cc1 (centres undefined) | – | ? | – | ? | -55 | –
CN1CCN(c2ccc3sc(-n4ccc5ccccc54)nc3c2)CC1 | ? | 16µM | ? | 13µM | – | ·
CCOC(=O)N1N=C(C)CC1(O)c1ccccc1 (centres undefined) | – | – | – | – | – | –
COc1ccc(OC)c(NC(=O)N2CCC(CN3CCCCC3)CC2)c1 | · | – | · | – | · | ·
Cc1ccc(O)c(-c2cc(C(F)(F)C(F)F)[nH]n2)c1 | ? | ? | – | 16µM | – | –
COc1cc(/C=C/C(=O)OCC(=O)N2CCC(C)CC2)ccc1OCC#N | – | – | –[9.24 µM] | – | – | –
CCOc1ccc(CNC(=O)c2ccc3c(c2)nc2n3CCC(C)C2)cc1OC (centres undefined) | · | – | · | – | · | ·
COC(=O)c1ccc(CN(c2ccc(C(=O)O)c(O)c2)S(=O)(=O)c2ccc(Cl)c([N+](=O)[O-])c2)cc1 | – | 16µM | – | 16µM | -86 | –
Cc1ccc(NC(=O)C2CCCN(C(=O)Nc3ccc(F)cc3)C2)cc1 (centres undefined) | – | – | – | ? | – | –
N#Cc1ccc(/C=C2\C=Cc3ccccc32)cc1 | · | – | · | – | · | ·
CC(=O)Nc1ccc(S(=O)(=O)Nc2nc(C)nc3sc4c(c23)CCC4)cc1 | – | – | – | – | – | –
COc1ccccc1CNC(=O)CCNS(=O)(=O)c1ccc2[nH]c(=O)oc2c1 | – | – | – | – | – | –
COc1ccc(-c2cnc3c(NC=O)cc(-c4cccc(NS(C)(=O)=O)c4)cn23)cc1OC | 4.6µM | 4.6µM | 2.3µM | 3.7µM | – | ·
CCC(Cc1ccccc1)NC(=O)Cn1ncc2c3ccccc3n(Cc3ccccc3)c2c1=O (centres undefined) | · | 16µM | · | 16µM | · | ·
SMILES | HT1080 IDH1KD tx | TDP1 cell CPT | HT1080NT lethal | DT40 TDP1 no CPT | IL-1B inflam inh | ELG1 repair inh
O=S(=O)(c1ccc(Br)s1)N1CCN(c2ccnc3cc(Cl)ccc23)CC1 | ? | ? | – | 18µM | · | –
C=CC[C@]12C=C(OC)C(=O)C=C1O[C@@H](c1ccc3c(c1)OCO3)[C@H]2C | – | – | – | – | – | ·
CCOC(=O)/C=C(\C)Sc1cc(O)c2ccccc2c1O | 23.1µM | 0.92µM | 23.1µM | 1.16µM | -61.8 | ?
Cc1ccc(C)c(N2CCN(C(=O)c3cn(CC(C)C)c(=O)c4c3c3ccccc3n4C)CC2)c1 | · | ? | · | 23µM | · | ·
CCCSc1nnc(NC(=O)CSc2nc3[nH]c(=O)cc(O)c3s2)s1 | – | – | – | – | – | –
CCc1c(C)nc(N2CCN(c3ccc(F)cc3)CC2)[nH]c1=O | – | ? | – | – | – | –
CCCCCn1c(=O)c(-c2nc3ccccc3[nH]2)c(O)c2ccccc21 | – | 20.6µM | – | 9.2µM | – | 7.3µM
COc1cc(C(=O)N2CCc3c([nH]c4ccccc34)C2c2ccccc2)cc(OC)c1OC (centres undefined) | · | 7.31µM | · | 6.51µM | · | ·
NC(=NCCc1c[nH]c2ccccc12)NS(=O)(=O)c1ccc(F)cc1 | – | ? | – | ? | – | –
Cc1ccc(C(=O)N2N=C(c3ccccc3O)CC2c2ccccc2)cc1 (centres undefined) | – | ? | – | 20.6µM | – | –
CC1C(=O)N2CCCc3cc(NC(=O)C(=O)NCc4ccccn4)cc1c32 (centres undefined) | – | – | – | – | – | –
COc1ccccc1-c1cnc(C(O)c2c(C)cccc2C)[nH]1 (centres undefined) | – | ? | – | – | – | ·
CN(Cc1ccccc1)C(=O)c1cccc(NC(=O)Cc2ccc(NC(=O)C3CCCN(C(=O)CCc4ccccc4)C3)cc2)c1 (centres undefined) | – | 23.1µM | – | 14.6µM | – | ·
CCCn1c(=O)c(C(=O)Nc2ccccc2N)c(O)c2ccccc21 | – | 25.9µM | – | ? | – | ·
CC(C(=O)OCC(=O)NC1CCCC1)N1C(=O)c2ccccc2C1=O (centres undefined) | – | – | – | – | – | –
N#C/C(=C\c1ccc(N2CCCCC2)o1)C(=O)Nc1cccc(Br)c1 | – | ? | – | 7.3µM | ? | ?
O=C(Nc1cccc(Cl)c1)OCc1cnc(Cl)s1 | – | ? | – | – | – | –
Cc1cccc(C)c1C(=NCCN(C)C)c1ccccc1 | – | – | – | – | – | ·
COc1ccccc1CCC(=O)N(Cc1ccccc1)c1c(N)n(Cc2ccccc2)c(=O)[nH]c1=O | – | ? | – | ? | – | –
CCC(=O)c1ccc(N2CCCCC2)c(F)c1 | – | – | – | – | – | –
Cc1ccc2nc(Nc3ccc4[nH]c(=O)[nH]c4c3)c(-n3nc(C)cc3C)nc2c1 | –[9.24 µM] | ? | ? | ? | -90 | ?
C#CCNC(=O)C[C@@H]1C[C@@]2(C(=O)OCC)CCCC=C2N(Cc2ccc3c(c2)OCO3)C1=O | – | – | – | – | – | ·

Compound activity deposited in PubChem BioAssay by National Center for Advancing Translational Sciences (NCATS).
